The source of these data is PubChem BioAssay (EPA / NIEHS).

Broadly, the AC50 is the concentration giving half of the maximal activity seen.

The source made the active and inactive calls. Rule for the calls: active = hit-call score of the fitted dose curve at least 0.9, where 1 is the maximum; inactive = score below 0.9.

Test [1] is described as follows: BSK_4H_SRB: Viability Assessment in the BioMAP Diversity Plus: 4H Assay (AID 2283027).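 For AC50: curves fitted both ways versus DMSO so AC50 may be loss or gain.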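 Note: cells exposed to compound for 24 h before staining.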 Particulars: primary human endothelial cells (HUVEC). In a few lines:
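HUVEC, 24 h post-dose; 10% TCA fix, 0.1% SRB stain, A560 nm. Total protein = overt cytotoxicity, parallel to biomarker read. Bidirectional fit vs DMSO baseline.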

The nature of test [2]: BSK_BE3C_SRB: Viability Assessment in the BioMAP Diversity Plus: BE3C Assay (AID 2283028).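 For AC50: fitted both ways so AC50 may mark signal gain or loss versus DMSO.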 Conditions: primary human bronchial epithelial cells. The method in brief:
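Primary human bronchial epithelium; chemical dosing, 24 h; 10% TCA fix, 0.1% SRB stain, A560; bidirectional fit vs DMSO baseline.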

Read-out in test [3]: Thrombomodulin, THBD (gene 7056)
Briefly: BSK_3C_Thrombomodulin: BioMAP Diversity Plus: 3C Assay for Thrombomodulin Biomarker Activity (AID 2283029). Particulars: primary human endothelial cells (HUVEC); actives raise or lower the signal. In a few lines:
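Endothelial cells from umbilical vein are dosed with test chemical and incubated 24 h. Thrombomodulin is then quantified by ELISA, with DMSO serving as negative control and activity baseline.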

Read-out in test [4]: Urokinase-type plasminogen activator receptor (uPAR), PLAUR (gene 5329)
Briefly: BSK_4H_uPAR: BioMAP Diversity Plus: 4H Assay for Urokinase-type plasminogen activator receptor (uPAR) Biomarker Activity (AID 2283030). Conditions: primary human endothelial cells (HUVEC); actives raise or lower the signal. The method in brief:
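HUVEC, 24 h post-dose; uPAR by ELISA; bidirectional fit vs DMSO baseline.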

Read-out in test [5]: Vascular endothelial growth factor receptor 2 (Homo sapiens) (UniProt P35968)
Briefly: BSK_4H_VEGFRII: BioMAP Diversity Plus: 4H Assay for Vascular endothelial growth factor receptor 2 (VEGFR2) Biomarker Activity (AID 2283031). Conditions: primary human endothelial cells (HUVEC); actives raise or lower the signal. The method in brief:
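HUVEC (human primary), 4H system; 24 h post-dose; VEGFRII by ELISA; bidirectional curve fit vs DMSO baseline; gain or loss of signal scored.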

Read-out in test [6]: Vascular cell adhesion molecule 1 (VCAM1), VCAM1 (gene 7412)
The test can be described thus: BSK_4H_VCAM1: BioMAP Diversity Plus: 4H Assay for Vascular cell adhesion molecule 1 (VCAM1) Biomarker Activity (AID 2283033).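 For outcome: cell-surface VCAM-1 protein measured by ELISA.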 Particulars: primary human endothelial cells (HUVEC); actives raise or lower the signal. The method in brief:
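Chemicals are added to primary human umbilical vein endothelial cells. After 24 h, VCAM-1 levels are measured by ELISA. Values come from bidirectional fitting referenced to DMSO.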

Read-out in test [7]: Interferon-gamma inducible Protein 10 (IP10), CXCL10 (gene 3627)
Briefly: BSK_BE3C_IP10: BioMAP Diversity Plus: BE3C Assay for Interferon-gamma inducible Protein 10 (IP10) Biomarker Activity (AID 2283034). Conditions: primary human bronchial epithelial cells; actives raise or lower the signal. The method in brief:
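IP-10 quantified by ELISA serves as the endpoint. Cells: primary human bronchial epithelium, read 24 h after compound addition. Activity is derived by bidirectional fitting with DMSO as negative control.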

Read-out in test [8]: Monokine induced gamma interferon (MIG), CXCL9 (gene 4283)
Briefly: BSK_BE3C_MIG: BioMAP Diversity Plus: BE3C Assay for Monokine induced gamma interferon (MIG) Biomarker Activity (AID 2283035).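 For outcome: MIG protein measured by ELISA in BE3C cultures after 24 h of dosing.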 Conditions: primary human bronchial epithelial cells; actives raise or lower the signal. In a few lines:
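Dose cells (human primary bronchial epithelial), incubate 24 h, quantify MIG by ELISA, then fit concentration–response in both directions relative to DMSO control.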

Read-out in test [9]: Transforming growth factor beta 1 (TGFb1), TGFB1 (gene 7040)
Briefly: BSK_BE3C_TGFb1: BioMAP Diversity Plus: BE3C Assay for Transforming growth factor beta 1 (TGFb1) Biomarker Activity (AID 2283036;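 for outcome: TGF-b1 protein level measured by ELISA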). Conditions: primary human bronchial epithelial cells; actives raise or lower the signal. The method in brief: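 Bronchial epithelial primary cells are treated with test chemical, then TGF-b1 is quantified by ELISA after 24 hours. Values derive from bidirectional fitting against DMSO, with cytotoxicity checked by SRB staining in parallel cultures.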

Read-out in test [10]: Plasminogen activator inhibitor-1 (PAI1), SERPINE1 (gene 5054)
Briefly: BSK_BE3C_PAI1: BioMAP Diversity Plus: BE3C Assay for Plasminogen activator inhibitor-1 (PAI1) Biomarker Activity (AID 2283037). Particulars: primary human bronchial epithelial cells; actives raise or lower the signal. In a few lines: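 Values derive from bidirectional fitting against DMSO baseline of PAI-1 levels, measured by ELISA in human bronchial epithelial cells 24 h after compound addition.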

Read-out in test [11]: urokinase plasminogen activator (uPA), PLAU (gene 5328)
The test can be described thus: BSK_BE3C_uPA: BioMAP Diversity Plus: BE3C Assay for urokinase plasminogen activator (uPA) Biomarker Activity (AID 2283038).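 For outcome: uPA protein level quantified by ELISA in cell cultures; uPA read one day after compound addition.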 Particulars: primary human bronchial epithelial cells; actives raise or lower the signal. The method in brief:
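ELISA read-out of uPA in human lung primary bronchial epithelial cultures, 24 h post-dosing. Gain or loss of signal fitted bidirectionally relative to DMSO baseline; cytotoxicity checked in parallel cultures via SRB total protein stain.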

Read-out in test [12]: Urokinase-type plasminogen activator receptor (uPAR), PLAUR (gene 5329)
Briefly: BSK_BE3C_uPAR: BioMAP Diversity Plus: BE3C Assay for Urokinase-type plasminogen activator receptor (uPAR) Biomarker Activity (AID 2283039).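 For outcome: uPAR protein level measured by ELISA on the cells; cells exposed to compound for one day before measurement.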 Particulars: primary human bronchial epithelial cells; actives raise or lower the signal. In a few lines:
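Steps: dose human primary bronchial epithelial cells, incubate 24 h, measure uPAR by ELISA, then fit gain- or loss-of-signal response bidirectionally relative to DMSO.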

Read-out in test [13]: Interleukin-6 (IL6), IL6 (gene 3569)
Briefly: BSK_CASM3C_IL6: BioMAP Diversity Plus: CASM3C Assay for Interleukin-6 (IL6) Biomarker Activity for (AID 2283040). Particulars: primary human coronary artery smooth muscle cells; actives raise or lower the signal.

Read-out in test [14]: Tissue plasminogen activator (tPA), PLAT (gene 5327)
Briefly: BSK_BE3C_tPA: BioMAP Diversity Plus: BE3C Assay for Tissue plasminogen activator (tPA) Biomarker Activity (AID 2283041).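 For outcome: tPA level quantified by ELISA one day after compound addition.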 Conditions: primary human bronchial epithelial cells; actives raise or lower the signal. In a few lines:
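Gain- or loss-of-signal in tPA, measured by ELISA, derived by bidirectional fitting against DMSO. Cells: human primary bronchial epithelial; read at 24 h after chemical dosing.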

Read-out in test [15]: Interleukin-8 (IL8), CXCL8 (gene 3576)
The test can be described thus: BSK_CASM3C_IL8: BioMAP Diversity Plus: CASM3C Assay for Interleukin-8 (IL8) Biomarker Activity (AID 2283042).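 Note: IL-8 protein level quantified by ELISA.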 Conditions: primary human coronary artery smooth muscle cells; actives raise or lower the signal.

Read-out in test [16]: Human Leukocyte Antigen - DR isotype (HLADR), HLA-DRA (gene 3122)
Briefly: BSK_CASM3C_HLADR: BioMAP Diversity Plus: CASM3C Assay for Human Leukocyte Antigen - DR isotype (HLADR) Biomarker Activity (AID 2283043).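 Note: cell-surface HLA-DR protein level quantified by ELISA.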 Conditions: primary human coronary artery smooth muscle cells; actives raise or lower the signal.

Read-out in test [17]: Macrophage colony-stimulating factor (MCSF), CSF1 (gene 1435)
Briefly: BSK_CASM3C_MCSF: BioMAP Diversity Plus: CASM3C Assay for Macrophage colony-stimulating factor (MCSF) Biomarker Activity (AID 2283044).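 Note: M-CSF protein amount quantified by ELISA after 24 h exposure.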 Conditions: primary human coronary artery smooth muscle cells; actives raise or lower the signal.

Read-out in test [18]: Low-density lipoprotein receptor (LDLR), LDLR (gene 3949)
The test can be described thus: BSK_CASM3C_LDLR: BioMAP Diversity Plus: CASM3C Assay for Low-density lipoprotein receptor (LDLR) Biomarker Activity (AID 2283045).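 Note: LDLR protein level on the cell surface quantified by ELISA.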 Conditions: primary human coronary artery smooth muscle cells; actives raise or lower the signal.

Read-out in test [19]: Monocyte Chemoattractant Protein-1 (MCP1), CCL2 (gene 6347)
Briefly: BSK_CASM3C_MCP1: BioMAP Diversity Plus: CASM3C Assay for Monocyte Chemoattractant Protein-1 (MCP1) Biomarker Activity (AID 2283046).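 Note: MCP-1 level quantified by ELISA 24 h after dosing.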 Conditions: primary human coronary artery smooth muscle cells; actives raise or lower the signal.

Read-out in test [20]: Human Leukocyte Antigen - DR isotype (HLADR), HLA-DRA (gene 3122)
The test can be described thus: BSK_BE3C_HLADR: BioMAP Diversity Plus: BE3C Assay for Human Leukocyte Antigen - DR isotype (HLADR) Biomarker Activity (AID 2283032). Conditions: primary human bronchial epithelial cells; actives raise or lower the signal. In a few lines: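 Chemicals are dosed onto BE3C bronchial epithelial cultures of human origin and left 24 h. HLA-DR is then measured by ELISA, and the endpoint is fitted in both directions using DMSO as the activity baseline.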

For `O=C(O)CN(CC(=O)O)CC(=O)O`, the result in test [1], in [2], in [3], in test [4], in [5] and in test [6] was inactive. In addition, the outcome in [7], in test [8], in [9], in test [10], in [11] and in test [12] was inactive. Also, the result in [13], in [14], in [15], in [16], in test [17] and in test [18] was inactive. Also, in [19], the result was inactive.

In the case of `CO[C@@H]1COCC[C@@H]1N[C@@H]1CC[C@@](C(=O)N2CCc3ncc(C(F)(F)F)cc3C2)(C(C)C)C1`, the result in test [1], in test [2], in [3], in test [4], in test [5] and in test [6] was inactive. In addition, the result in test [7], in test [8], in [9], in [10], in [11] and in [12] was inactive. Also, the result in [13], in test [14], in [15], in test [16], in test [17] and in test [18] was inactive. The outcome in test [19] was inactive.

Regarding `CC(COCC(C)OC(=O)c1ccccc1)OC(=O)c1ccccc1` (stereo not given), the result in test [1], in test [2], in test [3], in test [4], in test [5] and in test [20] was inactive. Further, the outcome in [6], in [7], in [8], in [9], in [10] and in test [11] was inactive. In addition, the result in [12], in test [13], in test [14], in [15], in [16] and in test [17] was inactive. Further, the result in test [18] and in test [19] was inactive.

For `O=C(O)c1cccnc1`, the outcome in test [1], in test [2], in test [3], in test [4], in [5] and in test [20] was inactive. The outcome in test [6], in [7], in test [8], in test [9], in test [10] and in test [11] was inactive. Further, the result in test [12], in test [13], in [14], in [15], in test [16] and in test [17] was inactive. Besides, the result in test [18] and in [19] was inactive.

Consider `CC(C)c1cccc(C(C)C)c1NC(=O)NS(=O)(=O)c1cc(C(C)(C)O)co1`, for which the result in [1], in test [2], in test [3], in test [4], in test [5] and in test [6] was inactive. The outcome in test [7], in test [8], in test [9], in test [10], in test [11] and in test [12] was inactive. The outcome in [13], in [14], in test [15], in [16], in [17] and in [18] was inactive. Further, the result in test [19] was inactive.

For the compound `COc1ccc(OC(F)(F)F)cc1CN[C@H]1CCCN[C@H]1c1ccccc1`, the AC50 in test [1] was 14.3 µM (active); in test [3] it was 17.8 µM (active); in [4] it was 20 µM (active); in test [11] it was 20 µM (active); in test [16], 14.7 µM (active); in test [18], 6.31 µM (active). Further, the outcome in [2], in test [5], in test [6], in test [7], in [8] and in test [9] was inactive. For the same compound, the outcome in test [10], in [12], in test [13], in test [14], in test [15] and in test [17] was inactive. Also, in test [19], the result was inactive.

Take `CCCCCCCCCCCCCCOS(=O)(=O)O`: the result in test [1], in test [4], in test [5], in test [13], in test [15] and in test [16] was inactive. Further, the result in test [17], in [18] and in test [19] was inactive. The AC50 in test [2] is 21.2 µM (active); in [3] it was 33.8 µM (active); in [6], 20 µM (active); in test [7] it was 17.4 µM (active); in test [8] it was 34.2 µM (active); in test [9] it was 30.5 µM (active). The AC50 in [10] is 20 µM (active); in [11], 28.6 µM (active); in [12], 16.1 µM (active); in test [14] it was 18.8 µM (active).
